According to PubChem BioAssay AID1159580 (chemical genetic matrix, 2015):
Several values for one entry are separate records, joined by “and”; a condition that tells them apart may be missing. Identical values can stand only once. The campaign covered roughly 5,500 compounds. About 2,000 (36%) were called active. About 18% were inconclusive and are not listed. No stated cut-off is given here; in the data, active means normalized growth mostly below about 0.91 (no sharp cut-off); inconclusive means no clear call, values can overlap the other calls; inactive means mostly above about 0.92. The list shows a part of the results.

Assay: chemical genetic growth profiling, strain panel (AID 1159580);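 further: tested at 20 µM; growth read once vehicle control cultures reached saturation at 30 °C; 1 = growth at the plate median or of vehicle wells; lower values mean less growth of the strain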
Settings: growth OD
[1] = S. cerevisiae deletion strains, locus YAL013W, strain DEP1, active compounds read low
[2] = S. cerevisiae deletion strains, locus YAL040C, strain CLN3, active compounds read low
[3] = S. cerevisiae deletion strains, locus YCL061C, strain MRC1 (second series), active compounds read low
[4] = S. cerevisiae deletion strains, locus YDR150W, strain NUM1, active compounds read low
[5] = S. cerevisiae deletion strains, locus YER002W, strain NOP16, active compounds read low
[6] = S. cerevisiae deletion strains, locus YMR307W, strain GAS1, active compounds read low
[7] = S. cerevisiae deletion strains, locus YNL128W, strain TEP1, active compounds read low
[8] = S. cerevisiae deletion strains, locus YNL153C, strain GIM3, active compounds read low
[9] = S. cerevisiae deletion strains, locus YNL175C, strain NOP13, active compounds read low
[10] = S. cerevisiae deletion strains, locus YNL197C, strain WHI3, active compounds read low
[11] = S. cerevisiae deletion strains, locus YNL224C, strain SQS1, active compounds read low
[12] = S. cerevisiae deletion strains, locus YOR083W, strain WHI5 (second series), active compounds read low
[13] = S. cerevisiae deletion strains, locus YPL055C, strain LGE1, active compounds read low
[14] = S. cerevisiae deletion strains, locus YJR075W, strain HOC1, active compounds read low
[15] = S. cerevisiae deletion strains, locus YPL241C, strain CIN2, active compounds read low

Measured: normalized growth

CCN1C(=O)C=CC1=O
inactive: [1] 1.04 | [2] 1 | [3] 1.01 | [4] 1.01 | S. cerevisiae deletion strains, locus YDR363W, strain ESC2, active compounds read low 0.992 | [5] 1 | [6] 1.02 | [7] 1.03 | [8] 1.02 | [9] 1.01 | [10] 1.01 | [11] 1 | [12] 1.07 | [13] 1.09

C[C@@]12C(=O)OC(=O)[C@]1(C)C1CCC2O1
active: S. cerevisiae deletion strains, locus YBR021W, strain FUR4, active compounds read low 0.808 | S. cerevisiae deletion strains, locus YBR229C, strain ROT2, active compounds read low 0.913 | S. cerevisiae deletion strains, locus YCL029C, strain bik1, active compounds read low 0.685 | S. cerevisiae deletion strains, locus YDL074C, strain BRE1, active compounds read low 0.662 | S. cerevisiae deletion strains, locus YDL185W, strain tfp1, active compounds read low 0.106 | S. cerevisiae deletion strains, locus YDL192W, strain arf1, active compounds read low 0.87 | S. cerevisiae deletion strains, locus YDR101C, strain arx1, active compounds read low 0.715 | S. cerevisiae deletion strains, locus YDR162C, strain NBP2, active compounds read low 0.824 | S. cerevisiae deletion strains, locus YDR318W, strain mcm21, active compounds read low 0.681 | S. cerevisiae deletion strains, locus YDR388W, active compounds read low 0.85 | S. cerevisiae deletion strains, locus YDR502C, strain sam2, active compounds read low 0.826 | S. cerevisiae deletion strains, locus YEL061C, strain CIN8, active compounds read low 0.91 | S. cerevisiae deletion strains, locus YER155C, strain BEM2, active compounds read low 0.887 | S. cerevisiae deletion strains, locus YER167W, strain BCK2, active compounds read low 0.895 | S. cerevisiae deletion strains, locus YGL078C, strain dbp3, active compounds read low 0.15 | S. cerevisiae deletion strains, locus YGL086W, strain mad1, active compounds read low 0.911 | S. cerevisiae deletion strains, locus YGR135W, strain pre9, active compounds read low 0.785 | S. cerevisiae deletion strains, locus YHR030C, strain SLT2, active compounds read low 0.0503 and 0.0957 | S. cerevisiae deletion strains, locus YHR079C, strain IRE1 (second series), active compounds read low 0.782 | S. cerevisiae deletion strains, locus YHR079C, strain IRE1, active compounds read low 0.173 | S. cerevisiae deletion strains, locus YHR094C, strain hxt1, active compounds read low 0.861 | S. cerevisiae deletion strains, locus YHR129C, strain ARP1, active compounds read low 0.877 | S. cerevisiae deletion strains, locus YHR200W, strain rpn10, active compounds read low 0.82 | S. cerevisiae deletion strains, locus YIL125W, strain kgd1, active compounds read low 0.23 | S. cerevisiae deletion strains, locus YIR030C, strain dcg1, active compounds read low 0.869 | S. cerevisiae deletion strains, locus YJL095W, strain BCK1, active compounds read low 0.0568 and 0.105 | S. cerevisiae deletion strains, locus YJL168C, strain set2, active compounds read low 0.798 | S. cerevisiae deletion strains, locus YJR066W, strain TOR1, active compounds read low 0.049 | S. cerevisiae deletion strains, locus YKL009W, strain mrt4, active compounds read low 0.169 | S. cerevisiae deletion strains, locus YKL068W, active compounds read low 0.288 | S. cerevisiae deletion strains, locus YKL085W, strain MDH1 (second series), active compounds read low 0.17 | S. cerevisiae deletion strains, locus YKL085W, strain MDH1, active compounds read low 0.17 | S. cerevisiae deletion strains, locus YKR001C, strain vps1, active compounds read low 0.658 | S. cerevisiae deletion strains, locus YLR102C, strain apc9, active compounds read low 0.833 | S. cerevisiae deletion strains, locus YLR113W, strain HOG1, active compounds read low 0.182 | S. cerevisiae deletion strains, locus YLR268W, strain sec22, active compounds read low 0.78 | S. cerevisiae deletion strains, locus YLR371W, strain rom2, active compounds read low 0.879 | S. cerevisiae deletion strains, locus YML016C, strain PPZ1, active compounds read low 0.91 | S. cerevisiae deletion strains, locus YML032C, strain rad52, active compounds read low 0.69 | S. cerevisiae deletion strains, locus YML124C, strain tub3, active compounds read low 0.853 | S. cerevisiae deletion strains, locus YMR078C, strain ctf18, active compounds read low 0.753 | S. cerevisiae deletion strains, locus YMR223W, strain ubp8, active compounds read low 0.8 | S. cerevisiae deletion strains, locus YMR263W, strain SAP30, active compounds read low 0.877 | S. cerevisiae deletion strains, locus YNL067W, strain RPL9B, active compounds read low 0.841 | [8] 0.671 | S. cerevisiae deletion strains, locus YNL183C, strain NPR1, active compounds read low 0.0569 | S. cerevisiae deletion strains, locus YNL250W, strain rad50, active compounds read low 0.144 | S. cerevisiae deletion strains, locus YNL271C, strain bni1, active compounds read low 0.521 | S. cerevisiae deletion strains, locus YNL298W, strain CLA4, active compounds read low 0.162 | S. cerevisiae deletion strains, locus YNL322C, strain KRE1, active compounds read low 0.923 | S. cerevisiae deletion strains, locus YNR052C, strain pop2, active compounds read low 0.791 | S. cerevisiae deletion strains, locus YOL147C, strain pex11, active compounds read low 0.825 | S. cerevisiae deletion strains, locus YOR069W, strain VPS5, active compounds read low 0.917 | S. cerevisiae deletion strains, locus YOR136W, strain idh2, active compounds read low 0.906 | S. cerevisiae deletion strains, locus YOR144C, strain elg1, active compounds read low 0.703 | S. cerevisiae deletion strains, locus YOR231W, strain MKK1, active compounds read low 0.147 | S. cerevisiae deletion strains, locus YOR316C, strain cot1, active compounds read low 0.854 | [13] 0.601 | S. cerevisiae deletion strains, locus YPL256C, strain CLN2, active compounds read low 0.167 | S. cerevisiae deletion strains, locus YPR119W, strain clb2, active compounds read low 0.861 | S. cerevisiae deletion strains, locus YPR141C, strain kar3, active compounds read low 0.113 | S. cerevisiae deletion strains, locus YPR163C, strain tif3, active compounds read low 0.585 | S. cerevisiae deletion strains, locus YPR167C, strain met16, active compounds read low 0.786 | S. cerevisiae deletion strains, strain wtn01, active compounds read low 0.834
inactive: [1] 0.966 | S. cerevisiae deletion strains, locus YDL035C, strain GPR1, active compounds read low 0.919 | S. cerevisiae deletion strains, locus YDL101C, strain DUN1, active compounds read low 0.971 | S. cerevisiae deletion strains, locus YDL134C, strain PPH21, active compounds read low 0.939 | [4] 0.926 | S. cerevisiae deletion strains, locus YER110C, active compounds read low 0.902 | S. cerevisiae deletion strains, locus YGL248W, strain PDE1, active compounds read low 0.932 | S. cerevisiae deletion strains, locus YGR078C, strain PAC10, active compounds read low 0.869 | S. cerevisiae deletion strains, locus YGR229C, strain SMI1, active compounds read low 1.02 | S. cerevisiae deletion strains, locus YGR252W, strain gcn5, active compounds read low 0.848 | S. cerevisiae deletion strains, locus YIL066C, strain RNR3, active compounds read low 0.924 | S. cerevisiae deletion strains, locus YIL073C, strain SPO22, active compounds read low 0.968 | S. cerevisiae deletion strains, locus YJL134W, strain LCB3, active compounds read low 0.929 | S. cerevisiae deletion strains, locus YJL187C, strain SWE1 (second series), active compounds read low 0.895 | S. cerevisiae deletion strains, locus YJR043C, strain POL32, active compounds read low 0.862 | [14] 0.964 | S. cerevisiae deletion strains, locus YKL190W, strain CNB1, active compounds read low 0.94 | S. cerevisiae deletion strains, locus YLR039C, strain RIC1, active compounds read low 0.918 | S. cerevisiae deletion strains, locus YLR058C, strain SHM2, active compounds read low 0.931 | S. cerevisiae deletion strains, locus YLR262C, strain YPT6, active compounds read low 1 | S. cerevisiae deletion strains, locus YLR330W, strain CHS5, active compounds read low 0.923 | S. cerevisiae deletion strains, locus YLR342W, strain FKS1 (second series), active compounds read low 1.11 | S. cerevisiae deletion strains, locus YLR418C, strain cdc73, active compounds read low 0.949 | [6] 1.13 | [7] 0.944 | S. cerevisiae deletion strains, locus YNL233W, strain BNI4, active compounds read low 0.923 | S. cerevisiae deletion strains, locus YNL307C, strain MCK1, active compounds read low 0.922 | S. cerevisiae deletion strains, locus YOL006C, strain TOP1, active compounds read low 0.835 | S. cerevisiae deletion strains, locus YOL012C, strain htz1 0.4 | S. cerevisiae deletion strains, locus YOR061W, strain CKA2, active compounds read low 0.905 | S. cerevisiae deletion strains, locus YOR184W, strain ser1, active compounds read low 0.939 | [15] 0.932 | S. cerevisiae strains, strain wild type, active compounds read low 0.94

CC12C(=O)OC(=O)C1(C)C1CCC2O1 (configuration not stated)
active: [9] 0.887 | [10] 0.879 | [11] 0.911 | [12] 0.85
inactive: [2] 0.905 | [3] 0.975 | [5] 0.925 | [14] 1.04 | [7] 0.954 | [13] 1.05 | [15] 0.967
